Test results taken from publication PMC4336329 (PLoS ONE, 2015).
The campaign covered roughly 310,000 compounds. About 14,000 (4.5%) showed an effect of 50% or more. Effects have a minus sign here. The sample holds strong results, similar compounds and a random draw of the others, so the mix is not that of the screen.

molecular target: human ether-à-go-go-related gene (hERG) potassium channel (human, UniProt Q12809); assay: primary screen, population patch clamp on CHO cells stably expressing hERG; higher = less effect of the substance
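Further: peak tail current of the secondary pulse compared with the same well before compound.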

Chain of human ether-à-go-go-related gene (hERG) potassium channel (Q12809 whole entry, looked up): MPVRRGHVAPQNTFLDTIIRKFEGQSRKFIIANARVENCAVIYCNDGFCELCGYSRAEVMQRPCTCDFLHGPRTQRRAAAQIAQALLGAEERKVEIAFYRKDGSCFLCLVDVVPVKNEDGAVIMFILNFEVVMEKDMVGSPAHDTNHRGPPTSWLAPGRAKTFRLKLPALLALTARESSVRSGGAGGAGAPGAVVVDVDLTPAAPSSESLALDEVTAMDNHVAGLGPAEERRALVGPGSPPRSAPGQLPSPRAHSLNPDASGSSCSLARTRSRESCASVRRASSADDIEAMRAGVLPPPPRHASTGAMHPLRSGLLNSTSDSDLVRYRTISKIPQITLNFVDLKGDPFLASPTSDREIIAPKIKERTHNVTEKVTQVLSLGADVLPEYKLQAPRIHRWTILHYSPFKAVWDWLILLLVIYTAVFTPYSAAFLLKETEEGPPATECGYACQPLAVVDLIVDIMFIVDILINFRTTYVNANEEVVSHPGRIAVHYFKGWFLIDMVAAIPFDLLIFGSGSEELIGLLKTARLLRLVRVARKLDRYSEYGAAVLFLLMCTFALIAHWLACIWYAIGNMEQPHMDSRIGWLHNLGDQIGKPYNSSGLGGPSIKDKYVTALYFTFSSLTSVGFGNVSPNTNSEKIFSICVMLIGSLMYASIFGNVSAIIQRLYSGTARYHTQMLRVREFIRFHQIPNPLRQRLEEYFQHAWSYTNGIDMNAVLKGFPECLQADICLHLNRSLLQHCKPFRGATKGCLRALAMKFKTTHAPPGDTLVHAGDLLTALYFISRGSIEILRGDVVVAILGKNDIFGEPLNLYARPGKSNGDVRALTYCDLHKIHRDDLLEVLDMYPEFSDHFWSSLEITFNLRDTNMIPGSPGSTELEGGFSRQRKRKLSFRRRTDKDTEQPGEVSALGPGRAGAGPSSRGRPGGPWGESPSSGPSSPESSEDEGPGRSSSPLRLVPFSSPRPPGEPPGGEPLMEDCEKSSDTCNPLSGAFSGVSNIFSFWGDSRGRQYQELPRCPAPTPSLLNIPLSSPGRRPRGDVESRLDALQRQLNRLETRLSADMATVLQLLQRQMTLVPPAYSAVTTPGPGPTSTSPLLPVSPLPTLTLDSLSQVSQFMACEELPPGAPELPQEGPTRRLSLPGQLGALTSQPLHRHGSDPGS

Row | SMILES | hERG current change (%, negative = inhibition) at 10uM [%]
1 | O=C(O)c1ccc2c(c1)CCC2 | 9.54
2 | O=C(CCCN=C1NS(=O)(=O)c2ccccc21)OCc1cc([N+](=O)[O-])cc2c1OCOC2 | -14.7
3 | Cn1c(SCc2c(Cl)cccc2Cl)nnc1-c1ccc2nonc2c1 | -55.1
4 | COCCOC(=O)c1c(C)oc2ccc(O)c(CN3CCC(C)CC3)c12 | -29.8
5 | CCN(c1ccccc1)S(=O)(=O)c1cccc(C(=O)NCC(c2cccs2)N(C)C)c1 (centres unmarked) | -48.6
6 | CN(Cc1ccccc1)C1=CC(=[N+]2CCCCC2)CC(C)(C)C1.[I-] | -54.3
7 | O=C(CCN1CCN(c2ccccc2)CC1)N/N=C/c1ccc([N+](=O)[O-])o1 | -73.4
8 | COC(=O)C1=C(C(=O)OC)[C@@H]2N(C)c3ccccc3[C@@]23C[C@@H](C(=O)OC)N(C(=O)c2cccs2)C3=N1 | -10.1
9 | CN1CCN(c2nc(-c3ccccn3)nc3ccccc23)CC1 | -51.4
10 | COCc1c(C(=O)NCC2COc3ccccc3O2)oc2ccccc12 (centres unmarked) | -30.1
11 | S=C(NCc1cccnc1)Nc1cccc(Cl)c1 | -9.78
12 | c1ccc(Nc2c(-c3ccco3)nc3ccccn23)cc1 | 9.75
13 | O=C(c1ccccc1)N1CCCC(c2nc3c(nnn3Cc3ccccc3)c(=O)[nH]2)C1 (centres unmarked) | -3.63
14 | Cc1ccc(-c2ncccc2OC(=O)C23CC4CC(CC(C4)C2)C3)cc1.Cl | 12
15 | O=C(NCCCN1CCCCC1)C1(S(=O)(=O)c2ccc(Cl)cc2)CC1 | -32.3
16 | Nc1c(C(=O)Nc2ccccc2)c2nc3ccccc3nc2n1CCCN1CCOCC1 | 18.7
17 | COc1ccc(-n2cnc3cc(NS(=O)(=O)c4ccccc4)ccc32)cc1 | 7.83
18 | COC(=O)c1ccc(C(=O)OC)c(NS(C)(=O)=O)c1 | -1.73
19 | CCOc1ccc(CCNC(=O)/C=C/c2ccco2)cc1OCC | -70
20 | Cc1ccc(N(CCC(=O)N2CCOCC2)S(=O)(=O)c2ccccc2)cc1 | -8.57
21 | CC(c1ccccc1)n1c(N2CCNCC2)nc2c1c(=O)[nH]c(=O)n2C (centres unmarked) | 6.32
22 | COc1ccc(/C=N/N=C/c2ccc(OC)cc2)cc1 | 14
23 | COc1cc2c(cc1OC)CN(CC(=O)Nc1ccc(Cl)cc1Cl)CC2 | -11.7

Row | SMILES | hERG current change (%, negative = inhibition) at 10uM [%]
24 | CCN(CC(=O)NCc1cccs1)C(=O)c1ccc(NS(=O)(=O)c2cccc([N+](=O)[O-])c2)cc1 | -19.7
25 | COc1ccc(CN(CC(=O)NCc2ccc(F)cc2)C(=O)CCC(=O)Nc2ccccn2)cc1 | -28.2
26 | COc1cc(OC)cc(C(=O)NC2CCCN(Cc3ccc(Cl)cc3)C2)c1 (centres unmarked) | -37.1
27 | CCC(=O)Nc1ccc(N/C(N)=N/c2nc(C)cc(C)n2)cc1 | -4.25
28 | COc1ccc(-c2nnn(-c3cc(Cl)cc(Cl)c3)c2N)cc1 | 18.3
29 | O=C(Nc1cc(C(=O)N2CCCC2)ccc1N1CCCC1)c1ccccc1 | -75.6
30 | Cc1cc(C(=O)Nc2nccs2)c2cc(F)ccc2n1 | 7.7
31 | CC(=O)Nc1cccc(NC(=O)CSc2nnc(Cc3cccn3C)n2-c2ccc(C)cc2)c1 | -11.9
32 | Cc1ccc(S(=O)(=O)Nc2ccc(SC(F)F)cc2)c(C)c1 | 10.3
33 | Cc1c(C(=O)NC(C)c2ccncc2)oc2ccccc12 (centres unmarked) | -29.7
34 | Cc1ccc(NC2c3ccccc3C(=O)N2CCN2CCOCC2)cc1 (centres unmarked) | -12.9
35 | CC(C)(C)c1ccc(OCC(O)CN2CCc3ccccc3C2)cc1.Cl (centres unmarked) | -50.3
36 | C/C(CC(=O)Nc1ccc(Cl)cc1Cl)=N\NC(=O)C(=O)NCCO | 6.64
37 | CCOc1ccc(N(C(=O)c2cnsn2)C(C(=O)NC2CCCCC2)c2ccncc2)cc1 (centres unmarked) | -69.4
38 | CCN1/C(=C\C(C)=O)Sc2ccc(OC)cc21 | 13.9
39 | CCCCN(C(=O)c1ccc(S(=O)(=O)N2CCCC2)cc1)C1CCS(=O)(=O)C1 (centres unmarked) | -0.0452
40 | CC12CCC(C(=O)Nc3nc4ccc(Br)cc4s3)(OC1=O)C2(C)C (centres unmarked) | -2.78
41 | COc1ccc(Cl)cc1NC(=O)COC(=O)C1CC1 | -0.403
42 | CCN(CC)Cc1cc2ccccc2c2c1COC2 | -44.1
43 | Cc1c(C#N)c2ccccc2n1CC(=O)NCC1CCCO1 (centres unmarked) | 16.8
44 | O=C(c1ccc(-c2cccc(Cl)c2)o1)N1CCN(c2ccc([N+](=O)[O-])cc2)CC1 | -58.9
45 | COc1ccccc1-c1coc2cc(O)cc(O)c2c1=O | 9.89
46 | CCc1ccc(NC(=O)COc2cccc(-n3cnnn3)c2)cc1 | -68

Row | SMILES | hERG current change (%, negative = inhibition) at 10uM [%]
47 | c1ccc2c(CNC3CCCCCC3)c[nH]c2c1 | -20.8
48 | COc1cc2ncnc(NCc3ccc(F)cc3)c2cc1OC | -52.5
49 | CCN(C(=O)COC(=O)CCC(=O)c1cccs1)c1c(N)n(Cc2ccccc2)c(=O)[nH]c1=O | -4.97
50 | O=C(NCCN1CCOCC1)c1ccccc1-c1ccccc1 | 0.439
51 | COc1ccc(COc2cc(-c3cccc(OC)c3)nc3ccc(NC(=O)C(C)C)cc23)cc1 | 3.04
52 | CN(C(=O)CSC1=Nc2ccccc2C2=NC(c3ccccc3)C(=O)N12)C1CCCCC1 (centres unmarked) | -73
53 | Cc1[nH]nc(SCC(=O)N2CCCCCC2)c1[N+](=O)[O-] | 3.4
54 | O=C(CSc1nnc(-c2ccc(Br)cc2)n1CCc1ccccc1)NC1CCS(=O)(=O)C1 (centres unmarked) | -86.8
55 | COc1cccc(C(=O)NCCC(=O)NCc2cc(=O)n(C)c(=O)n2C)c1 | 13.9
56 | CCc1cc2c(=O)[nH]c(Cc3ccc(OC)cc3)nc2s1 | 2.16
57 | CC(=O)Nc1ccc(NC2=CC(=O)c3ccccc3C2=O)cc1 | 11.6
58 | NC(=O)c1ccc[n+]([C@H]2O[C@@H](COP(=O)([O-])OP(=O)(O)OC[C@H]3O[C@@H](n4cnc5c(N)ncnc54)[C@H](O)[C@@H]3O)[C@H](O)[C@@H]2O)c1 | 12.1
59 | COc1ccc(-c2c[n+]3c(n2-c2ccc(C)cc2)CCCCC3)cc1.[Br-] | -48.2
60 | Cc1ccc(S(=O)(=O)N2CCN(C(=O)C3CCN(C(=O)c4ccc(F)cc4)CC3)CC2)c(C)c1 | -55.7
61 | CCCCCC(=O)Nc1cccc2ccccc12 | -2.38
62 | O=C(CSc1ccccc1)NCC1(N2CCCCC2)CCCCC1 | -0.798
63 | CCN(CC(=O)NCc1ccc(F)cc1)C(=O)CN1CCN(c2ccc(OC)cc2)CC1.O=C(O)C(=O)O | -61.9
64 | CCN(CC)Cc1cc(C(C)=O)ccc1OCC(C)C | -31.5
65 | CCCCN=C1NN=C(c2cccc([N+](=O)[O-])c2)CS1.Cl | -4.82
66 | CCC(=O)N1CCN(c2ccc(NC(=O)c3cc4ccccc4o3)cc2Cl)CC1 | -67.7
67 | CCN(c1ccccc1)S(=O)(=O)c1ccc(OCC(=O)N2CCCC2)cc1 | -10.4
68 | Oc1ccc(/C=N/Nc2nc(N3CCCC3)nc(N3CCCC3)n2)cc1O | 2.71
69 | CC(C)(C)c1cc(CN2CCCCC2)cc(C(C)(C)C)c1O | -50.7

Row | SMILES | hERG current change (%, negative = inhibition) at 10uM [%]
70 | O=S(=O)(c1ccccc1)c1ncc(C(F)(F)F)cc1O | 9
71 | COc1ccc(-c2cn(-c3ccc(Cl)cc3)c3[n+]2CCCCC3)cc1.[Br-] | -31.9
72 | C[C@H]1CN=C(Nc2ccccc2)N1CC1CCC1 | -0.391
73 | O=C(c1ccc(-c2cccc(C(F)(F)F)c2)o1)N1CCCCCCC1 | -3.68
74 | Cc1cc(OC(=O)c2cccs2)ccc1C(C)C | 12.1
75 | COC(=O)c1c(NC(=O)CSc2nccn2C)sc(C)c1C | -15.8
76 | CCN(CC(=O)NCc1ccc(Cl)cc1)C(=O)Cc1ccccc1[N+](=O)[O-] | -63.4
77 | CCC(C)C(NC=C1C(=O)OC(C)(C)OC1=O)C(=O)O (centres unmarked) | -4.97
78 | CN(Cc1nccs1)C(=O)c1ccc(OC2CCN(Cc3ccccn3)CC2)cc1 | -11.5
79 | Cc1nc2nc(-c3ccccc3)cc(=O)n2[nH]1 | 11.8
80 | CN(CC(=O)NCc1ccc(F)cc1)S(=O)(=O)c1cccc2nsnc12 | -21.1
81 | CCS(=O)(=O)Nc1ccc(C2=NN(C(=O)c3ccco3)C(c3ccc(C)cc3)C2)cc1 (centres unmarked) | -21
82 | O=C(O)c1ccccc1-c1nc2ccccc2c(=O)n1O | 14.9
83 | CC(C)(C)c1nc(S(=O)(=O)c2ccc(Cl)cc2)c(N2CCOCC2)o1 | -14.2
84 | Cc1ccc(C)c(NC(=S)N(Cc2cccc(Br)c2)CC2CCC(C(=O)O)CC2)c1 (centres unmarked) | 2.11
85 | COc1cccc(C2C(=O)N(C3CCCCC3)CC(=O)N2Cc2ccc(F)cc2)c1 (centres unmarked) | -43.8
86 | COc1ccc(CN2CCCN(S(=O)(=O)c3ccc(Br)cc3)CC2)cc1 | -74.4
87 | Cc1ccc(-c2nnc(N3CCN(C(=O)COc4ccccc4)CC3)c3ccccc23)cc1 | -52.1
88 | Cc1ccccc1N1CCN(Cc2c[nH]c3ccccc23)CC1 | -62.1
89 | COC(=O)c1cc(S(=O)(=O)NCC2CCN(Cc3cc(C)ccc3C)CC2)c[nH]1 | -11
